High-throughput results (PubChem BioAssay)
Most compounds without a hit are left out; they make up all but 2.8% or so of the library.
Pol eta inh-1: qHTS for Inhibitors of Polymerase Eta. DNA polymerase eta (Homo sapiens), Q9Y253. recombinant Pol eta, fluorescent DNA replication assay. Potency, µM (series often up to 114 µM), usual class: inhibitors. actives 1.2% (n = 390,000). AID 588591, 2011
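Pol eta at 10 nM preincubated with compounds 15 min at room temperature; reaction started with fluorescent substrate (50 nM final) and read kinetically at 0 and 10 min.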
POLI inh: qHTS for Inhibitors of Polymerase Iota | DNA polymerase iota (Homo sapiens), Q9UNA4 | Pol iota fluorescent replication assay, 10 min | Potency, µM (highest dose often 115 µM), most hits filed as inhibitors | actives 1% (n = 390,000) | AID 588590, 2011
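Fluorescent replication assay read twice, at 0 min and 10 min after adding 50 nM (final) substrate. Enzyme (10 nM) and compounds were first incubated 15 min at room temperature; enzyme-free buffer wells were negative controls.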
POLB inh: qHTS Assay for Inhibitors of DNA Polymerase Beta. P06746. Pol beta primer extension/strand displacement, fluorescence kinetic. Potency, µM (series often up to 114 µM), hits mostly inhibitors. actives 1.3% (n = 340,000)
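Pol beta (10 nM) and compounds were preincubated 15 min at room temperature, then 50 nM substrate (final) started primer extension/strand displacement. Reads were taken at 0 and 10 min; concentration-response data were fitted to a four-parameter Hill equation.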
PI5P4Ka inh: qHTS for Inhibitors of phosphatidylinositol 5-phosphate 4-kinase (PI5P4K); max response, %; actives 1.2% (n = 330,000); PI5P4Kalpha enzyme, ADP-Glo luminescence, 60 min; hits give low values; active = max response of -50% or lower; inconclusive = between -30% and -50%; inactive = -30% or higher; note: value at the top dose of about 77 µM
Target sequence (P48426 whole entry, looked up): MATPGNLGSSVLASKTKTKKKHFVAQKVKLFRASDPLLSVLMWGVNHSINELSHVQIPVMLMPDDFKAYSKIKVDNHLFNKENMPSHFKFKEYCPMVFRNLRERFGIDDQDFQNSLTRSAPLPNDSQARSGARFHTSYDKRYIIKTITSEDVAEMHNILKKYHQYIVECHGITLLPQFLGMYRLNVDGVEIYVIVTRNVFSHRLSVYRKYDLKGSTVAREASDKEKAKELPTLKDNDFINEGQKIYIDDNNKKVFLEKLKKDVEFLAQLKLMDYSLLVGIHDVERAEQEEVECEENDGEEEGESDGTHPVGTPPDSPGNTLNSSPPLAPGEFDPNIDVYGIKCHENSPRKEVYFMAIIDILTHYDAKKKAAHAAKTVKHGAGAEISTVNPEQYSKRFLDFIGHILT
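Controls without substrate or without enzyme flank wells where PI5P4Kalpha converts substrate using 5 microM ATP (final). Incubation lasts 60 minutes at room temperature; ADP formed is read by ADP-Glo luminescence.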
WRN inhibitor: qHTS for Inhibitors of WRN Helicase | Potency, µM (titrated, usually from 114 µM), usual class: inhibitors | WRN helicase unwinding, fluorescent forked duplex, kinetic | Bifunctional 3'-5' exonuclease/ATP-dependent helicase WRN (Homo sapiens), Q14191 | actives 0.46% (n = 360,000); note: nearly all actives have a fitted effect of over 55% in size
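Fluorescence dequenching readout, ex 525 nm/em 598 nm, kinetic mode: forked duplex DNA (100 nM final) with adjacent fluorophore and quencher unwound by WRN (20 nM final) with 2 mM ATP. Compound preincubation 15 min, room temperature.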
Pol kappa inh-1: qHTS for Inhibitors of Polymerase Kappa | DNA polymerase kappa (Homo sapiens), Q9UBT6 | purified Pol kappa, fluorescent DNA synthesis assay, 10 min | Potency, µM (top dose mostly 107 µM), hits mostly inhibitors | actives 0.53% (n = 400,000) | AID 588579, 2011
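Enzyme at 10 nM met test compounds for 15 min at room temperature. Substrate addition (50 nM final) began the reaction, which was monitored by fluorescence at 0 and 10 min.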
GALK confirm: Confirmation Assay for Inhibitors of Human Galactokinase (GALK). shares compounds with Pol eta inh-1. purified GALK, Kinase-Glo ATP depletion luminescence. Potency, µM (top dose mostly 115 µM), usual class: inhibitors. actives 70% (n = 150). AID 2015, 2009
Redox cycling: Confirmatory Assay for Inhibitors of Human Galactokinase (GALK): Phenol-HRP redox assay counterscreen. shares compounds with Pol eta inh-1. Phenol red-HRP H2O2 redox cycling, absorbance 600 nm. Potency, µM (top dose mostly 115 µM), hits mostly inhibitors. actives 40% (n = 150). AID 2035, 2009
HEK293 tox: Secondary Assay for Inhibitors of Human Galactokinase (GALK): HEK-293 Cell Viability Assay; shares compounds with Pol eta inh-1; HEK-293 viability, ATP luminescence (CellTiter-Glo), 24/48 h; Potency, µM (series often up to 46.1 µM), most hits filed as inhibitors; actives 10% (n = 170); AID 2547, 2010
Pol kappa inh-2: qHTS for Inhibitors of Polymerase Kappa: Confirmatory Assay for Cherry-picked Compounds | actives 76% (n = 920) | shares compounds with Pol eta inh-1 | purified Pol-kappa, fluorescent strand-displacement substrate | Potency, µM, hits mostly inhibitors | AID 720501, 2013
Pol eta inh-2: qHTS for Inhibitors of Polymerase Eta: Confirmatory Assay for Cherry-picked Compounds | shares compounds with Pol eta inh-1 | Pol eta primer extension, TAMRA/BHQ fluorescence, 10 min | Potency, µM, actives largely listed as inhibitors | actives 64% (n = 2,600) | AID 720502, 2013
Large screens that a line does not name were inactive (follow-up assays come after a bar, where shown). Unless noted, calls come from the whole dose curve; as a rule, active = well fitted curve in the direction sought with a large enough effect; inconclusive = small, poorly fitted or top-dose-only effect, or another doubt; inactive = no such curve, though single readings can be large; an effect the other way counts as inactive or inconclusive.

Cc1ccc2c(c1)c(=O)c1ccccc1n2CCCC(=O)Nc1ccc(Cl)cc1C	Pol eta inh-1 89.1µM, POLB inh inconclusive (no result: PI5P4Ka inh, WRN inhibitor) | Pol kappa inh-2 inconclusive
CCOC1=C/C(=C/c2c(N)n3nc(-c4ccccc4)sc3nc2=O)C=CC1=O	Pol eta inh-1 28.2µM, POLI inh inconclusive, POLB inh 35.5µM, PI5P4Ka inh -83.4, WRN inhibitor inconclusive, Pol kappa inh-1 inconclusive | Pol eta inh-2 inconclusive
COc1ccccc1Nc1c2c(nc3ccc(NC(=O)/C=C/c4cccc(OC)c4OC)cc13)CCCC2	Pol kappa inh-1 inconclusive (no result: PI5P4Ka inh, WRN inhibitor) | Pol kappa inh-2 0.844
Cc1cc(NS(=O)(=O)c2ccc(NC(=O)/C=C/c3ccc(C)o3)cc2)nc(C)n1	Pol eta inh-1 45µM, PI5P4Ka inh inconclusive | Pol eta inh-2 76
COc1ccc(CCNC(=O)COc2ccc(S(=O)(=O)NC3CCCCC3)cc2Cl)cc1	none (no result: PI5P4Ka inh)
O=S(=O)(Nc1c(S(=O)(=O)c2ccccc2)c2nc3ccccc3nc2n1C1CCCCC1)c1ccccc1	Pol eta inh-1 22.4µM, POLI inh 3.55µM | Pol kappa inh-2 29.9
Cc1cc(=O)oc2cc(OCC(=O)NC(Cc3c[nH]c4ccc(O)cc34)C(=O)O)c(Cl)cc12 (stereo not drawn)	Pol eta inh-1 25µM, POLI inh 71µM, POLB inh inconclusive, Pol kappa inh-1 inconclusive | Pol eta inh-2 inconclusive
O=C(NC1(O)C(=O)c2ccccc2C1=O)c1ccc(C(F)(F)F)cc1	Pol eta inh-1 45µM, POLI inh 1.8µM, WRN inhibitor inconclusive | GALK confirm 19µM | Redox cycling 11µM | HEK293 tox inactive | Pol eta inh-2 inconclusive
CC(=O)NC(=S)Nc1cccc(S(=O)(=O)NC2=NCCC2)c1	none
CC(/C=C1\SC(=S)N(CCCC(=O)Nc2ccc(C(=O)O)c(O)c2)C1=O)=C\c1ccccc1	Pol eta inh-1 inconclusive, POLI inh inconclusive, POLB inh inconclusive, PI5P4Ka inh inconclusive, Pol kappa inh-1 inconclusive
O=C(c1cc(-c2ccco2)on1)N1CCCc2ccccc21	Pol eta inh-1 79µM, POLI inh inconclusive, POLB inh 35µM, Pol kappa inh-1 79µM (no result: PI5P4Ka inh) | Pol eta inh-2 inconclusive
O=C(Nc1ccc2[nH]c(=O)[nH]c2c1)c1ccc([N+](=O)[O-])o1	Pol eta inh-1 56µM, POLI inh inconclusive (no result: POLB inh) | Pol kappa inh-2 inconclusive | Pol eta inh-2 inconclusive
COc1ccc(CCNC(=O)c2cc3n(n2)CCCN(Cc2ccc(C)cc2)C3=O)cc1OC	none (no result: PI5P4Ka inh, WRN inhibitor)
CC(=O)Nc1ccc(N2C(=O)c3cccc4c(O)ccc(c34)C2=O)cc1	Pol eta inh-1 32µM, POLI inh inconclusive, POLB inh inconclusive, PI5P4Ka inh inconclusive, WRN inhibitor 50µM, Pol kappa inh-1 inconclusive | Pol kappa inh-2 30 | Pol eta inh-2 inconclusive
COc1cc(OC)cc(C(=O)OC(C)C(=O)NC2CCCc3ccccc32)c1 (stereo not drawn)	none (no result: POLB inh)
CCCC[C@@H](C=O)NC(=O)[C@H](CC(C)C)NC(=O)OCc1ccccc1	none (no result: Pol eta inh-1, POLI inh, POLB inh, PI5P4Ka inh, WRN inhibitor)
Cc1cc(=O)oc2c(CN3CCC(C)CC3)c(O)c(Cl)cc12	Pol eta inh-1 12.6µM, POLI inh inconclusive, POLB inh 15.8µM, PI5P4Ka inh inconclusive, WRN inhibitor inconclusive, Pol kappa inh-1 inconclusive | Pol eta inh-2 inconclusive
Cc1ccc(C(=O)NC2(O)C(=O)c3ccccc3C2=O)cc1C	Pol eta inh-1 45µM, POLI inh 2µM | GALK confirm 27µM | Redox cycling 12µM | HEK293 tox inactive | Pol eta inh-2 inconclusive
COc1cc(/C=C/c2[nH]c(=O)[nH]c(=O)c2[N+](=O)[O-])cc([N+](=O)[O-])c1O	Pol eta inh-1 22µM, POLI inh inconclusive, POLB inh inconclusive, PI5P4Ka inh -84 | Pol kappa inh-2 inconclusive | Pol eta inh-2 60
Cn1c(-n2cccc2)c(-c2c(-c3ccccc3)[nH]c3c2c(=O)[nH]c(=O)n3C)c(=O)[nH]c1=O	Pol eta inh-1 79µM, POLI inh 79µM, POLB inh 16µM, Pol kappa inh-1 inconclusive (no result: PI5P4Ka inh, WRN inhibitor) | Pol kappa inh-2 inconclusive
COc1cc2nc(N3CCOCC3)nc(NC(C)C)c2cc1OC	none (no result: Pol eta inh-1, POLB inh, PI5P4Ka inh, WRN inhibitor)
COc1nc(=O)n(C2C=CC(=O)O2)cc1F (stereo not drawn)	none (no result: POLI inh, POLB inh, Pol kappa inh-1)
Cc1cc[n+](-c2[nH]c(=O)sc2/C=N/NC([S-])=Nc2ccccc2)cc1	Pol eta inh-1 22µM, POLI inh 22µM, PI5P4Ka inh -77, WRN inhibitor inconclusive, Pol kappa inh-1 79µM | Pol eta inh-2 76
Cc1ccc(NC(=O)C2CCCN(c3ncnc4onc(C)c34)C2)cc1Cl (stereo not drawn)	none (no result: PI5P4Ka inh, WRN inhibitor)
Nc1ccc2nc(-c3ccc(Cl)cc3)[nH]c2c1	PI5P4Ka inh inconclusive
O=C(CCc1nnc2ccc(NCc3ccco3)nn12)Nc1cccc(F)c1	POLI inh inconclusive, POLB inh inconclusive
Cc1oc2c(c1C(=O)Nc1cccc(C(=O)O)c1)CCCC2	Pol eta inh-1 50µM, POLI inh 79µM, POLB inh inconclusive (no result: PI5P4Ka inh) | Pol eta inh-2 inconclusive
